Reference: PubChem BioAssay (Tox21)
Inconclusive results are not listed. Calls of active or inactive are those of the source. Calls come from the whole dose curve. Non-standard residues stand in square brackets, D forms with d. Residues, ends and D or L forms follow the SMILES beside them. *: point of attachment. Sta = CC(C)C[C@H](N)[C@@H](O)CC(=O)O; Isovaleryl = CC(C)CC(=O)*

Key:
[1] = biological target: Acetylcholinesterase (Homo sapiens) (UniProt P22303); test: Acetylcholinesterase (AChE) small molecule antagonists: colormetric cell-based qHTS assay (AID 1347395); note: nearly all actives have a fitted effect of over 30% in size
Summary of the method: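 SH-SY5Y cells, plated overnight at 37 C, were exposed to compounds for 30 min at 37 C and 5% CO2. Acetylthiocholine plus DTNB was then added, and thiocholine from endogenous AChE was quantified colorimetrically after 90 min at 37 C.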

[2] = biological target: Acetylcholinesterase (Homo sapiens) (UniProt P22303); test: Acetylcholinesterase (AChE) small molecule antagonists: enzyme-based qHTS assay (AID 1347397); details: Potency: AChE enzyme activity inhibition; outcome: AChE enzyme activity inhibition; note: nearly all actives have a fitted effect of over 55% in size
Summary of the method: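 In this quantitative HTS, compounds from the Tox21 10K collection were preincubated 30 min at ambient temperature with recombinant human AChE dispensed at 50 mU/mL. Hydrolysis of acetylthiocholine was then followed for 10 min by DTNB colour development.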

[3] = biological target: Acetylcholinesterase (Homo sapiens) (UniProt P22303); test: Acetylcholinesterase (AChE) small molecule antagonists: fluorescence cell-based qHTS assay (AID 1347398); details: Potency: AChE activity; outcome: AChE activity; note: nearly all actives have a fitted effect of over 50% in size
Summary of the method: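 Cells (SH-SY5Y) attached overnight, were dosed with compound or DMSO vehicle for 30 min at 37 C, and then incubated 40 min at room temperature with acetylthiocholine and Thiolite Green; green fluorescence indexed AChE activity.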

[4] = biological target: Acetylcholinesterase (Homo sapiens) (UniProt P22303); test: Acetylcholinesterase (AChE) small molecule antagonists: enzyme-based qHTS assay with human liver microsomes (AID 1347399); details: Potency: qHTS inhibition; outcome: qHTS inhibition; note: nearly all actives have a fitted effect of over 60% in size
Summary of the method: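 Recombinant human AChE (50 mU/mL in the enzyme mix) and human liver microsomes (0.25 mg/mL final) were preincubated with compound and NADPH (0.25 mg/mL final) for 30 min at 37 C. Acetylthiocholine/DTNB was then added; thiocholine was read colorimetrically after 10 min at room temperature.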
% is set by controls: 0 for no effect and ±100 for the full control effect.

Acetylcholinesterase (Homo sapiens), sequence (P22303 whole entry, looked up): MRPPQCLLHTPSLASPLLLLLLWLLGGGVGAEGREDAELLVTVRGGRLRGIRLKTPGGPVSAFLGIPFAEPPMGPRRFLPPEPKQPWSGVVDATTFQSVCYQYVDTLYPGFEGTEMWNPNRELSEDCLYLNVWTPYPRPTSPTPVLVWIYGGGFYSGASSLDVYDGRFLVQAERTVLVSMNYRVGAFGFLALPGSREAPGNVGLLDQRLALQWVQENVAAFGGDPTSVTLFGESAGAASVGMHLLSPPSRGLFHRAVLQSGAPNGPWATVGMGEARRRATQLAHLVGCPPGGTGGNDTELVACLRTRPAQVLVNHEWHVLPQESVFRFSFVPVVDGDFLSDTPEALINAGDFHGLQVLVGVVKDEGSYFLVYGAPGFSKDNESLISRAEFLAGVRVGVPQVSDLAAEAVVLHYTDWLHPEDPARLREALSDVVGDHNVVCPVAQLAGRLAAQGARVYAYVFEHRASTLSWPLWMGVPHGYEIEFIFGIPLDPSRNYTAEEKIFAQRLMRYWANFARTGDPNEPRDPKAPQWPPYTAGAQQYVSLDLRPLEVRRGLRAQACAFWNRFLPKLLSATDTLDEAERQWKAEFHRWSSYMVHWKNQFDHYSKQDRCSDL

OCCOCCOCCOCCO
inactive: Potency [1] | Potency [2] | Potency [3] | Potency [4]

O=C1c2ccccc2CCc2ccccc21
inactive: Potency [1] | Potency [2] | Potency [3] | Potency [4]

CCc1ccccc1O
inactive: Potency [1] | Potency [2] | Potency [3] | Potency [4]

O=C(CCCl)NCc1ccccc1
inactive: Potency [1] | Potency [2] | Potency [3] | Potency [4]

CC1(C)[C@H]2CC[C@]1(C)C(=O)C2
inactive: Potency [1] | Potency [2] | Potency [3] | Potency [4]

Cc1ccccc1C(=O)Nc1ccc(C(=O)N2CCCC(N(C)C)c3ccccc32)cc1 (stereo not given)
inactive: Potency [1] | Potency [2] | Potency [3] | Potency [4]

c1ccc2sc(SSN3CCOCC3)nc2c1
inactive: Potency [1] | Potency [2] | Potency [3] | Potency [4]

CCCCCCCCCCOC(=O)c1ccccc1C(=O)OCCCCCCCC
inactive: Potency [1] | Potency [2] | Potency [3] | Potency [4]

CC(C)(O)C#CC(C)(C)O
inactive: Potency [1] | Potency [2] | Potency [3] | Potency [4]

CCN(CCN)c1cccc(C)c1
inactive: Potency [1] | Potency [2] | Potency [3] | Potency [4]

CC(=O)OCCCc1ccccc1
inactive: Potency [1] | Potency [2] | Potency [3] | Potency [4]

CC1(C)Oc2ccc(C#N)cc2[C@@H](N2CCCC2=O)[C@@H]1O
inactive: Potency [1] | Potency [2] | Potency [3] | Potency [4]

O=CNNC=O
inactive: Potency [1] | Potency [2] | Potency [3] | Potency [4]

CC1=Nc2ccccc2C1(C)C
inactive: Potency [1] | Potency [2] | Potency [3] | Potency [4]

CC(CC(C)(C)C)CC(C)(C)CC(C)(C)C (stereo not given)
inactive: Potency [1] | Potency [2] | Potency [3] | Potency [4]

CNc1ccc([N+](=O)[O-])cc1
inactive: Potency [1] | Potency [2] | Potency [3] | Potency [4]

CCCCCCCC(=O)OCC(COC(=O)CCCCCCC)OC(=O)CCCCCCC
inactive: Potency [1] | Potency [2] | Potency [3] | Potency [4]

O=C(O)[C@@H](O)[C@H](O)[C@H](O)[C@@H](O)C(=O)O
inactive: Potency [1] | Potency [2] | Potency [3] | Potency [4]

CCCCCCCCCCCCCCCC(=O)OC[C@H](O)[C@H]1OC(=O)C(O)=C1O
inactive: Potency [1] | Potency [2] | Potency [3] | Potency [4]

O=C1CCc2ccccc2O1
inactive: Potency [1] | Potency [2] | Potency [3] | Potency [4]

N#CCC(=O)O
inactive: Potency [1] | Potency [2] | Potency [3] | Potency [4]

NC(N)=O
inactive: Potency [1] | Potency [2] | Potency [3] | Potency [4]

C=CCCCCCCCCCCCCCCCC
inactive: activity, negative = inhibition [1] 2.13% [at 10.5 µM] | activity change, negative = inhibition [2] -0.28% [at 10.5 µM] | activity change, negative = inhibition [3] 3.23% [at 10.5 µM] | activity change, negative = inhibition [4] -0.261% [at 10.5 µM]

CCCCCNCCCCC
inactive: Potency [1] | Potency [2] | Potency [3] | Potency [4]

O=C1CCC(C2CCCCC2)CC1
inactive: Potency [1] | Potency [2] | Potency [3] | Potency [4]

COc1cccc(OC)c1C(=O)N[C@@H]1C(=O)N2[C@@H]1SC(C)(C)[C@@H]2C(=O)O
inactive: Potency [1] | Potency [2] | Potency [3] | Potency [4]

CCc1cccc2c(CCO)c[nH]c12
inactive: Potency [1] | Potency [2] | Potency [3] | Potency [4]

O=C=NCC1CCCC(CN=C=O)C1 (stereo not given)
inactive: Potency [1] | Potency [2] | Potency [3] | Potency [4]

CC1CCC(C(C)CS)CC1S (stereo not given)
inactive: Potency [1] | Potency [2] | Potency [3] | Potency [4]

CN(C)C
inactive: Potency [1] | Potency [2] | Potency [3] | Potency [4]

COc1ccc(-c2coc3cc(O)cc(O)c3c2=O)cc1
inactive: Potency [1] | Potency [2] | Potency [3] | Potency [4]

CNCCC(Oc1ccccc1OC)c1ccccc1 (stereo not given)
inactive: Potency [1] | Potency [2] | Potency [3] | Potency [4]

Nc1cc([N+](=O)[O-])ccc1Cl
inactive: Potency [1] | Potency [2] | Potency [3] | Potency [4]

CC(C)=CCCC(C)CCOC=O (stereo not given)
inactive: Potency [1] | Potency [2] | Potency [3] | Potency [4]

O=C(O)c1ccccc1Nc1cc(Cl)ccc1C(=O)O
inactive: activity, negative = inhibition [1] 1.23% [at 23.6 µM] | activity change, negative = inhibition [2] 2.19% [at 23.6 µM] | activity change, negative = inhibition [3] 2.35% [at 23.8 µM] | activity change, negative = inhibition [4] 0.168% [at 23.6 µM]

C=C(C)C(=O)OCCOC1CC2CC1C1C=CCC21 (stereo not given)
inactive: Potency [1] | Potency [2] | Potency [3] | Potency [4]

C=C(C)C1CC=C(C)C(=O)C1 (stereo not given)
inactive: Potency [1] | Potency [2] | Potency [3] | Potency [4]

Cc1cccc(Oc2ccccc2)c1
inactive: Potency [1] | Potency [2] | Potency [3] | Potency [4]

Cc1cc(NC(=O)C(=O)O)cc(C)c1Oc1ccc(O)c2c1CCC2
inactive: Potency [1] | Potency [2] | Potency [3] | Potency [4]

O=C1CCCCCCCCCCCCCCO1
inactive: Potency [1] | Potency [2] | Potency [3] | Potency [4]

CC(C)(C)NCC(O)c1cc(O)cc(O)c1 (stereo not given)
inactive: Potency [1] | Potency [2] | Potency [3] | Potency [4]

CCC1CCC(CCC(=O)O)C1 (stereo not given)
inactive: Potency [1] | Potency [2] | Potency [3] | Potency [4]

C=Cc1ccc(C)cc1
inactive: Potency [1] | Potency [2] | Potency [3] | Potency [4]

NCCN
inactive: outcome [1] | outcome [2] | outcome [3] | outcome [4]

CCCCCCCCCCCc1ccccc1
inactive: Potency [1] | Potency [2] | Potency [3] | Potency [4]

CCCCC(CC)COC(=O)COc1cc(Cl)c(Cl)cc1Cl (stereo not given)
inactive: Potency [1] | Potency [2] | Potency [3] | Potency [4]

COCCCCCCCCOCCC[Si](C)(O[Si](C)(C)C)O[Si](C)(C)C
inactive: Potency [1] | Potency [2] | Potency [3] | Potency [4]

O=Cc1c2ccccc2c(Cl)c2ccccc12
inactive: Potency [1] | Potency [2] | Potency [3] | Potency [4]

CCCCCCCCNC
inactive: Potency [1] | Potency [2] | Potency [3] | Potency [4]

O=C1CCCCCCCCCCCN1
inactive: Potency [1] | Potency [2] | Potency [3] | Potency [4]

CC1COc2ccccc2N1C(=O)C(Cl)Cl (stereo not given)
inactive: Potency [1] | Potency [2] | Potency [3] | Potency [4]

O=C1OC(=O)c2cc(-c3ccc4c(c3)C(=O)OC4=O)ccc21
inactive: Potency [1] | Potency [2] | Potency [3] | Potency [4]

COC(C)COC(C)COC(C)CO (stereo not given)
inactive: Potency [1] | Potency [2] | Potency [3] | Potency [4]

CS(C)(=O)=O
inactive: Potency [1] | Potency [2] | Potency [3] | Potency [4]

OCc1ccc(Cl)cc1Cl
inactive: Potency [1] | Potency [2] | Potency [3] | Potency [4]

CC(C)CC(=O)N[C@H](C(=O)N[C@H](C(=O)N[C@@H](CC(C)C)[C@@H](O)CC(=O)N[C@@H](C)C(=O)N[C@@H](CC(C)C)[C@@H](O)CC(=O)O)C(C)C)C(C)C (Isovaleryl-VV[Sta]A[Sta]-OH)
inactive: Potency [1] | Potency [2] | Potency [3] | Potency [4]

O=Cc1c(Cl)cccc1Cl
inactive: Potency [1] | Potency [2] | Potency [3] | Potency [4]

COc1ccc(N)c(OC)c1
inactive: Potency [1] | Potency [2] | Potency [3] | Potency [4]

CCCCC(=O)N(C)C
inactive: Potency [1] | Potency [2] | Potency [3] | Potency [4]

CC(=O)C(C)O (stereo not given)
inactive: Potency [1] | Potency [2] | Potency [3] | Potency [4]
